Assay results reported in the supplement of paper PMC10338343.
± gives the standard deviation.

Each sequence was assayed on MILI (PIWIL2) piRISC loaded with piRNA #1 (26 nt) (assay: pre-steady-state target cleavage rate (min^-1); guide: piRNA #1 5'p-UGAGGUAGUAGGUUGUAUAGUAUCCA; MIWI and MILI are mouse PIWI proteins and EfPiwi is from a freshwater sponge; tags in brackets are library labels; higher = faster piRNA-guided slicing of the target). Settings: auxiliary factor: 500 nM mouse GTSF1.
Method in brief: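 Active affinity-purified piRISC (1 nM) loaded with one synthetic guide was mixed with a transcribed, DNA-blocked target RNA library (0.1 nM), with or without 500 nM GTSF1 partner protein, in HEPES–potassium acetate buffer at 33 °C for 0–8 or 0–960 min. Uncleaved targets were sequenced, normalised to depth and to weakly complementary targets, and pooled across three trials, with k3 capped at 0.0001 min^-1. The pre-steady-state cleavage rate was determined with a burst-and-steady-state fit.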

Sequence | pre-steady-state target cleavage rate
GGAGACCUAUGUAUACAGCCUACUACCUCA | 0.0196 ± 0.0053
GGAGACCUAACUAUACAACCGUACUACCUCA | 0.00506 ± 0.005
GGAGACCUUACUAAACAACCUACUACGUCA | 0.0571 ± 0.01
GGAGUGGAUACUAAACUACCUACUACCUCA | 0.172 ± 0.011
GGAGUGGAUACUAUAGAACCUAGUACCUCA | 0.00269 ± 0.0022
GGAGACGAUACUUUACAAGCUACUACCUCA | 0.235 ± 0.015
GGAGACCUAUGAUAACCAACCUACUACCUCA | 0.00371 ± 0.0025
GGAGACCUUACUUUAGAACCUACUACCUCA | 0.13 ± 0.01
GGAGACCUUACAAUACAACCUUCUACCUCA | 0.00687 ± 0.0029
GGAGACCUAUGAUAACAACCUACUAUCCUCA | 0.00426 ± 0.003
GGAGACCUAACUAAACAACCUACUACGUCA | 0.0404 ± 0.019
GGAGACGAUACCAUACAACCUACUACCUCA | 0.236 ± 0.027
GGAGACCUUACUAUACAACUUACUACCUCA | 0.0242 ± 0.0054
GGAGACCUAUGAUAUGUUCCUUCUACCACA | < 0.0001
GGAGACCAUACAAUACAACCAACUACCUCA | 0.00736 ± 0.0032
GGAGACCUUACUAAACAACCUACUACCACA | 0.128 ± 0.017
GGAGACCAUACUAUACAACCUACUACGACA | 0.16 ± 0.025
GGAGACCUAUGAUAUGAACCUACUACGCUCA | < 0.0001
GGAGACCUAUGAUUACAACCUACUGCCUCA | 0.00572 ± 0.0028
GGAGACCUAUGUAAACAACGUACUACCUCA | 0.0029 ± 0.002

Sequence | pre-steady-state target cleavage rate
GGAGACCUUACUAUACAACCUACUAACUCA | 0.0948 ± 0.017
GGAGACCUAUGAUAUCAACCUAGUACCUGA | < 0.0001
GGAGACCUAAGAUUACAACCUACUACCUCA | 0.0144 ± 0.0043
GGAGACCUAUGAUAACAACCUACUACCUGCA | 0.00443 ± 0.0033
GGAGACGAUACAAUACAACCUACUAGCUCA | 0.137 ± 0.023
GGAGACCAUACAAUACAACCUACAACCUCA | 0.136 ± 0.014
GGAGACCUAUGUAUACAACCUAGAUCCUCA | 0.00265 ± 0.0026
GGAGACCUAUGUUUACAACCUACUACCACA | 0.0147 ± 0.0041
GGAGACCAUACUUUAGAACCUACUACCUCA | 0.134 ± 0.013
GGAGACCUUACUAGACAACCUACUACCUCA | 0.155 ± 0.015
GGAGACCUAUGAAUACAAGCAACUACCUCA | 0.00265 ± 0.0026
GGAGACCUAUCUAUACAUCGUACUACCUCA | 0.014 ± 0.0026
GGAGACCAUACUAUACAACCUACUCCUCA | 0.0178 ± 0.0057
GGAGACCUAUCAAUACAACCUUCUACCUCA | 0.00474 ± 0.0027
GGAGACCUAUCUAUACAACCUACUCCCUCA | 0.0608 ± 0.0097
GGAGACCUUACUAUACAACCAACAACCUCA | 0.00353 ± 0.0022
GGAGACCUAUGUAUACAACCCACUACCUCA | 0.0101 ± 0.0034
GGAGACCUAUGUAUACAUCCUACUAGCUCA | 0.0312 ± 0.0078
GGAGACCUAUGAUAACAACCUACAACCUCA | 0.00456 ± 0.0024
GGAGUCGAUACUUUACAACCUACUACCUCA | 0.185 ± 0.009
